# Measurements reported in the supplement of paper PMC11001985.
# Compound: C#CCNC(=O)CCSSCCC(=O)NCCc1ccc(C=O)c(C=O)c1
# Test: lysine labeling ratio R10:1 (500 µM / 50 µM probe), SILAC-ABPP in living cells; higher = lower intrinsic lysine reactivity toward the probe, active = 2 or less
# Details: HeLa; probe concentrations 500 vs 50 µM
# How it was run: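 With forward and reverse label swaps, light and heavy SILAC HeLa cells, alive and in PBS at room temperature, were exposed to either 500 µM or 50 µM of an alkyne-tagged lysine probe bearing a disulfide link. After mixing, lysates were clicked to biotin-azide, cut with trypsin, pulled down on neutravidin, freed with DTT, alkylated and analysed on a TIMS-TOF Pro by LC-MS/MS. The per-lysine value R is the median over forward and reverse replicates of the filtered median high-probe/low-probe MS1 peptide ratio. It is capped at 20.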
# Chain of UniProt Q15149 (Q15149 whole entry): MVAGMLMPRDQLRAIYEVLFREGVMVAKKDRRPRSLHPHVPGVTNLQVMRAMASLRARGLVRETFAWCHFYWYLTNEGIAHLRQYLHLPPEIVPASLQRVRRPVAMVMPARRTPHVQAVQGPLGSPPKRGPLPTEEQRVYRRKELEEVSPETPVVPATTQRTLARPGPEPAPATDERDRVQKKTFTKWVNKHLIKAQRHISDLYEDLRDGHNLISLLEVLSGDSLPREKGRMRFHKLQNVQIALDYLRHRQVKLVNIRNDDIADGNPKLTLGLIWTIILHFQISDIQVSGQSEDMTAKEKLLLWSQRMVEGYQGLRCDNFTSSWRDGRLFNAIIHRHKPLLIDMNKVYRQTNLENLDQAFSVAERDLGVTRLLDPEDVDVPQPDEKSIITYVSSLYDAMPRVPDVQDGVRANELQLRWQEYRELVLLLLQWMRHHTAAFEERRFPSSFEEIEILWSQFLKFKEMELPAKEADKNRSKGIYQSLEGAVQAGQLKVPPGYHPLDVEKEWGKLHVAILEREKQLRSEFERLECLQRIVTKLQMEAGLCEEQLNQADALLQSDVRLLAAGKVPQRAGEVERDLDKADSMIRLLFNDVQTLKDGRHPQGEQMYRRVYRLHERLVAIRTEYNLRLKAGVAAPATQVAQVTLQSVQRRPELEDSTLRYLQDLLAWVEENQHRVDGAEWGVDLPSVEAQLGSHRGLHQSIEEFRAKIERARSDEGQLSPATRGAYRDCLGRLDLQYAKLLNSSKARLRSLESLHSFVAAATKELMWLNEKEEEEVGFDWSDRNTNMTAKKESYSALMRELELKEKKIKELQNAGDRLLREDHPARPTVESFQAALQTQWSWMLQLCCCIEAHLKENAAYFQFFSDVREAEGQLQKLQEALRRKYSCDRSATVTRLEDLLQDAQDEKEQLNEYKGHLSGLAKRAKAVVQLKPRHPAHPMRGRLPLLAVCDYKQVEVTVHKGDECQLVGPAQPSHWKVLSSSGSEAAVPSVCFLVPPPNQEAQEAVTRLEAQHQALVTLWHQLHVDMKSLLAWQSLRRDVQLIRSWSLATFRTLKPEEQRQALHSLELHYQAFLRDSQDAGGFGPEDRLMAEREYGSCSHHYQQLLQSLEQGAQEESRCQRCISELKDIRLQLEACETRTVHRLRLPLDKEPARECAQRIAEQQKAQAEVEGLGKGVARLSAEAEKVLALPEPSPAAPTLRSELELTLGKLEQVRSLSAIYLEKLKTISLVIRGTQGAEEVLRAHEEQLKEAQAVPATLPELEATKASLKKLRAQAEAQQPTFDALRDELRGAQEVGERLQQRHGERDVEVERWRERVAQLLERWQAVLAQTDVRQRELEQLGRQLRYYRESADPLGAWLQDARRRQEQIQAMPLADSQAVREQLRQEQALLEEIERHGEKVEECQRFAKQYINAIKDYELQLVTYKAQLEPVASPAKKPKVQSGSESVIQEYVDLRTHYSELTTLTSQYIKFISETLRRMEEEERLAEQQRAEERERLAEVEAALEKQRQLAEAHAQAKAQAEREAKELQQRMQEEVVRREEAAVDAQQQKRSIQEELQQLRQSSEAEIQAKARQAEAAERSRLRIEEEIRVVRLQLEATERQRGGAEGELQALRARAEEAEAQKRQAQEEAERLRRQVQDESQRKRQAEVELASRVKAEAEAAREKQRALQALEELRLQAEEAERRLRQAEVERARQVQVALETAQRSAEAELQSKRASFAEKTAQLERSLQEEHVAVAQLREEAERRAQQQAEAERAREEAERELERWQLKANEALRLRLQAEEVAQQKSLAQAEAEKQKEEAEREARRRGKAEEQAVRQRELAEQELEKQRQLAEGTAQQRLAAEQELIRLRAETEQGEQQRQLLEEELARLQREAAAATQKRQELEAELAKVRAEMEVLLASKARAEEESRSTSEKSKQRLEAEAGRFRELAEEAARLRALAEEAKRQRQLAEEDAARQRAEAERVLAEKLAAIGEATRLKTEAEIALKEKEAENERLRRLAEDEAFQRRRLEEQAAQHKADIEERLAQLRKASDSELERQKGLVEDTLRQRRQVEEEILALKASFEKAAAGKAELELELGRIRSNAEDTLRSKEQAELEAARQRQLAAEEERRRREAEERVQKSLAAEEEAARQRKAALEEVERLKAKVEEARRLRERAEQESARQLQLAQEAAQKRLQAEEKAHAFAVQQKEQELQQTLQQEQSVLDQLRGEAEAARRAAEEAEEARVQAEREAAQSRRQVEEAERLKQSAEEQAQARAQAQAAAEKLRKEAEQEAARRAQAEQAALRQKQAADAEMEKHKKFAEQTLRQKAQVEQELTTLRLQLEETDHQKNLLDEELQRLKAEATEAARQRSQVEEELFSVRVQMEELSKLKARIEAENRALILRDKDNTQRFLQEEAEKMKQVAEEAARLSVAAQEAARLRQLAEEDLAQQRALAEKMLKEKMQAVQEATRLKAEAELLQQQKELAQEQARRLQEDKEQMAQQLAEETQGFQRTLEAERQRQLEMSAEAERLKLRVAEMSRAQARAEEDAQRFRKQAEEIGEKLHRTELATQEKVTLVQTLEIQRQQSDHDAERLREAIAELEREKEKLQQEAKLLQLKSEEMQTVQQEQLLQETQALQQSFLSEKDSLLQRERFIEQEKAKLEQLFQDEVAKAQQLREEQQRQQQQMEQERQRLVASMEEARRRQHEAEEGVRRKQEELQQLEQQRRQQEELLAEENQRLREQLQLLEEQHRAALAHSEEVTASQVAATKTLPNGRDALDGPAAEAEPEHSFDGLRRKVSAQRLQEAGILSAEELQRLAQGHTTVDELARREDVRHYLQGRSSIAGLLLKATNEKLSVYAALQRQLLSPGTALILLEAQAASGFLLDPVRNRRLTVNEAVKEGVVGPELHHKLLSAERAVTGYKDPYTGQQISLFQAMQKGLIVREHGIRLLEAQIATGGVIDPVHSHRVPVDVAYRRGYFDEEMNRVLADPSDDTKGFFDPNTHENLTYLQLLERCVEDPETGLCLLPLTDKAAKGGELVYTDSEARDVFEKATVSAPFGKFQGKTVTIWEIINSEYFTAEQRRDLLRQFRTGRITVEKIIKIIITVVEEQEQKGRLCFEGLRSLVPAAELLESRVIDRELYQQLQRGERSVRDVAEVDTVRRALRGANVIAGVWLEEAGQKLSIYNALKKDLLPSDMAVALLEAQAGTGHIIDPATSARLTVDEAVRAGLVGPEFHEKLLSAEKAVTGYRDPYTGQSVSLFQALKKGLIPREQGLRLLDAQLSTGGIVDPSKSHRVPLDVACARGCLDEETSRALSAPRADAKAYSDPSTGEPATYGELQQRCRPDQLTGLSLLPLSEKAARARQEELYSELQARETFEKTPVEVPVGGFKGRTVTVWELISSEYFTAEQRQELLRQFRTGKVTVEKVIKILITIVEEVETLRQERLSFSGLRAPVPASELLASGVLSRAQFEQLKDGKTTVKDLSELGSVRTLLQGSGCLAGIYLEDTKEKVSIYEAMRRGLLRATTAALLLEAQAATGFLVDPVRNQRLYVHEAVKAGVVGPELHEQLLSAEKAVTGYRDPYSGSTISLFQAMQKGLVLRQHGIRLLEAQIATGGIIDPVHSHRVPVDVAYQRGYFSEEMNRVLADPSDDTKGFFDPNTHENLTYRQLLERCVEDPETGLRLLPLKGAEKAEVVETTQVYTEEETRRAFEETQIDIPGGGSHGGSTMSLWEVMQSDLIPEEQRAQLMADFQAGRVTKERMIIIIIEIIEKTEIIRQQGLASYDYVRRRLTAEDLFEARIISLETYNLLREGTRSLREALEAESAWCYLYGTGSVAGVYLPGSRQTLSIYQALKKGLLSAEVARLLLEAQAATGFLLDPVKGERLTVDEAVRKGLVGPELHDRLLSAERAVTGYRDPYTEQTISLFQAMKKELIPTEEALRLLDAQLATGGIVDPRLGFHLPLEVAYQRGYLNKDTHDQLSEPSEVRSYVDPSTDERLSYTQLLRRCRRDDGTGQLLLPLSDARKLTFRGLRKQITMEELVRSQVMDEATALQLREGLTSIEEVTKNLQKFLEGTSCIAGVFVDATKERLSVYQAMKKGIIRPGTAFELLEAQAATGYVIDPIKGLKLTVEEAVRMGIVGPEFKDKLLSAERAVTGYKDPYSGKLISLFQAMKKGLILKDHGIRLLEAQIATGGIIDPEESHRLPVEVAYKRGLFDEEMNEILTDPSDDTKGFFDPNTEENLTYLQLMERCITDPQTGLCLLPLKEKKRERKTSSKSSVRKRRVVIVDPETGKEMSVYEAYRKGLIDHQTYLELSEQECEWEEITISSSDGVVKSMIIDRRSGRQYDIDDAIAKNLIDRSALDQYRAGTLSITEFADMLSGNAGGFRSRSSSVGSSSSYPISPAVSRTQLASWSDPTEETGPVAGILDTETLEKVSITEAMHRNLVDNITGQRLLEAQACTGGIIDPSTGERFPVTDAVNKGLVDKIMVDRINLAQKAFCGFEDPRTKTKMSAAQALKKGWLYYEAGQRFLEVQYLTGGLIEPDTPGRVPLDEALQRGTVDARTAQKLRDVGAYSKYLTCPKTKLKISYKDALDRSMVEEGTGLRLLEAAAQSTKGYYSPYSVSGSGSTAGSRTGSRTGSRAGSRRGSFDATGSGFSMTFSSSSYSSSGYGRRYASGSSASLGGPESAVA
# Chain of UniProt P48509 (P48509 whole entry): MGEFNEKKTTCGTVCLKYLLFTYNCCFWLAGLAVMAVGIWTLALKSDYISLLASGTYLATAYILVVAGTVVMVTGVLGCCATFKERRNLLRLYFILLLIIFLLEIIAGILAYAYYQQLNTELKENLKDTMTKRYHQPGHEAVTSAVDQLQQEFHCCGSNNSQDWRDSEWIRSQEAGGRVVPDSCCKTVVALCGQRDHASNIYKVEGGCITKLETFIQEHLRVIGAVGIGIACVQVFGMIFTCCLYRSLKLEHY
# Chain of UniProt Q16629 (Q16629 whole entry): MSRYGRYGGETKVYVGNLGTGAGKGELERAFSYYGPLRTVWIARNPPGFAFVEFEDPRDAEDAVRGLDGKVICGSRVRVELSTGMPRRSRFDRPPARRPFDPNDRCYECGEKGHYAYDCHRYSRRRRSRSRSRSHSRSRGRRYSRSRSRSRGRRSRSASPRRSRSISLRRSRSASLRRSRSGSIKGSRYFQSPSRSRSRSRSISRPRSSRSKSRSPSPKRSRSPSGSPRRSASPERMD
row,Target,lysine labeling ratio R10:1
1,CKB (lysine site: K313) (UniProt P12277),1.31 (active)
2,UniProt Q15149 (lysine site: K2452),3.75 (inactive)
3,LAMB1 (lysine site: K1746) (UniProt P07942),3.26 (inactive)
4,UniProt P62269 (lysine site: K106),1.85 (active)
5,DIABLO (lysine site: K219) (UniProt Q9NR28),1.92 (active)
6,ATP6V0D1 (lysine site: K77) (UniProt P61421),1.33 (active)
7,UniProt P25705 (lysine site: K175),2.16 (inactive)
8,TKT (lysine site: K204) (UniProt P29401),10.2 (inactive)
9,XRCC6 (lysine site: K238) (UniProt P12956),0.959 (active)
10,PLXNB2 (lysine site: K1110) (UniProt O15031),4.66 (inactive)
11,EPHA2 (lysine site: K441) (UniProt P29317),7.45 (inactive)
12,GANAB (lysine site: K491) (UniProt Q14697),1.12 (active)
13,LAMC1 (lysine site: K1039) (UniProt P11047),3.94 (inactive)
14,DNASE1L1 (lysine site: K33) (UniProt P49184),11 (inactive)
15,PRDX2 (lysine site: K92) (UniProt P32119),6.57 (inactive)
16,UniProt P05787 (lysine site: K325),12.1 (inactive)
17,NCL (lysine site: K449) (UniProt P19338),0.805 (active)
18,RPL35A (lysine site: K73) (UniProt P18077),3.82 (inactive)
19,CD151 (lysine site: K127) (UniProt P48509),2.31 (inactive)
20,EPHB4 (lysine site: K267) (UniProt P54760),3.27 (inactive)

row,Target,lysine labeling ratio R10:1
1,YWHAQ (lysine site: K85) (UniProt P27348),4.79 (inactive)
2,UniProt Q16629 (lysine site: K24),3 (inactive)
3,HNRNPU (lysine site: K565) (UniProt Q00839),3.39 (inactive)
4,ANXA1 (lysine site: K287) (UniProt P04083),2.78 (inactive)
5,FKBP4 (lysine site: K390) (UniProt Q02790),3.84 (inactive)
6,UniProt Q8IWU5 (lysine site: K443),1.5 (active)
7,NUCB2 (lysine site: K171) (UniProt P80303),2.34 (inactive)
8,RPS2 (lysine site: K275) (UniProt P15880),1.57 (active)
9,CDH13 (lysine site: K74) (UniProt P55290),5.06 (inactive)
10,HSPA5 (lysine site: K521) (UniProt P11021),1.53 (active)
11,UniProt Q15149 (lysine site: K2339),4.2 (inactive)
12,FOLR1 (lysine site: K41) (UniProt P15328),1.41 (active)
13,UniProt P62244 (lysine site: K88),1.79 (active)
14,UniProt Q9BTX1 (lysine site: K628),5.32 (inactive)
15,SEMA3C (lysine site: K731) (UniProt Q99985),0.505 (active)
16,CD58 (lysine site: K60) (UniProt P19256),6.36 (inactive)
17,TAGLN2 (lysine site: K171) (UniProt P37802),8.2 (inactive)
18,TMEM30A (lysine site: K279) (UniProt Q9NV96),1.73 (active)
19,ITGAV (lysine site: K134) (UniProt P06756),2.96 (inactive)
20,UniProt P16144 (lysine site: K510),2.83 (inactive)
